Screening results (PubChem BioAssay)
Mito fusion yeast: qHTS Assay for Small Molecule Inhibitors of Mitochondrial Division or Activators of Mitochondrial Fusion; S. cerevisiae fusion-defective mutant growth rescue, CellTiterGlo 48 h; Potency, µM (top dose mostly 46.1 µM), for inactives: at the top dose growth rescue (activation), usual class: activators; 320,000 compounds, 0.23% hits; AID 485298, 2010; note: % of control where 0% means no effect; nearly all actives have a fitted effect of over 45% in size
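S. cerevisiae fusion-defective temperature-sensitive mutants (e.g. fzo1-1, mgm1-5) grown 48 h at 37C in YPEG (ethanol/glycerol non-fermentable) medium with 23 nl compound per well; growth rescue read as CellTiterGlo luminescence.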
BCR signal inh: qHTS Assay to Find Inhibitors of Chronic Active B-Cell Receptor Signaling; Potency, µM (highest dose often 46.1 µM), for inactives: at the top dose activity change, negative = inhibition, hits mostly inhibitors; 340,000 compounds, 0.05% hits; ABC-DLBCL IkBa-CBG/CBR reporter, luminescence ratio, 4 h; active = well fitted inhibition curve with a large enough effect in the signal ratio, with a control signal flat, not every such curve was filed as active; inconclusive = small, poorly fitted or top-dose-only effect, or effect the other way, or a change in a side signal; the % refers to the signal ratio;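 note: plate controls were basal doxycycline-induced cells for no effect and cells given 10 µM MG132 for full effect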
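TMD8 human ABC-DLBCL cells with doxycycline-inducible IκBα–green luciferase fusion and unfused red luciferase, in 0.5% FBS medium; compounds up to 46 uM, 4 h at 37C. Green/red luminescence ratio, filter-overlap corrected, fitted to concentration-response curves.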
uPA surface inh: qHTS for Inhibitors of Cell Surface uPA Generation; 330,000 compounds, 0.31% hits; AID 540303, 2011; Potency, µM (highest dose often 38.3 µM), inactives show at the top dose activity change, negative = inhibition, actives largely listed as inhibitors; cell surface uPA generation assay, qHTS; active = well fitted inhibition curve with a large enough effect; inconclusive = small, poorly fitted or top-dose-only effect; inactive = no such curve, though single readings can be large or run the other way; tested in mouse RAW 264.7 cells; note: % is set by controls: 0 for no effect and ±100 for the full control effect; nearly all actives have a fitted effect of over 55% in size
VP16 counter: VP16 counterscreen qHTS for inhibitors of ROR gamma transcriptional activity; Drosophila S2 Gal4-VP16 UAS-luciferase, luminescence, 20 h; Potency, µM (titrated, usually from 53.6 µM), for the others: top-dose activity, negative = inhibition, usual class: inhibitors; 310,000 compounds, 3.5% hits; AID 2546, 2010;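 note: Gal4-VP16 expression switched on by copper sulfate through the metallothionein promoter; % is set by controls: 0 for no effect and ±100 for the full control effect; nearly all actives have a fitted effect of over 50% in size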
RORgamma inh: qHTS for inhibitors of ROR gamma transcriptional activity; Nuclear receptor ROR-gamma (Mus musculus), P51450; Drosophila S2 Gal4-RORgamma UAS-luciferase reporter, 20 h; Potency, µM (top dose mostly 53.6 µM), without a hit: at the top dose activity change, negative = inhibition, most hits filed as inhibitors; 310,000 compounds, 5.4% hits; AID 2551, 2010; note: % is set by controls: 0 for no effect and ±100 for the full control effect; nearly all actives have a fitted effect of over 60% in size
Target sequence (P51450 whole entry, looked up, the tested form may be a part): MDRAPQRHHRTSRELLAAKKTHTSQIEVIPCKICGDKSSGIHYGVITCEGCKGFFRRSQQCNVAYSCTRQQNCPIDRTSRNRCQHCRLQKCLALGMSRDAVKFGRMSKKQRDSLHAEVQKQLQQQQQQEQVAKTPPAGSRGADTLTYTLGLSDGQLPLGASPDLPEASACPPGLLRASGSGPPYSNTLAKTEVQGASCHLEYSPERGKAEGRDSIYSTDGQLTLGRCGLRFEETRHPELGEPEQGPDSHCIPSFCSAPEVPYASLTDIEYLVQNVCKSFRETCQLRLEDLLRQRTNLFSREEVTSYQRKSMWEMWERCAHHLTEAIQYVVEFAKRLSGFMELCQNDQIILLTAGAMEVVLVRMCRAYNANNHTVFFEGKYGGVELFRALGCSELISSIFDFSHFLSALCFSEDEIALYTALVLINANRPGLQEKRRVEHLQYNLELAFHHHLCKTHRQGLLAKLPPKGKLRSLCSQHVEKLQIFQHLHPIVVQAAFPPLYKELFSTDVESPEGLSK
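Stably transfected Drosophila Schneider cells are the test system, with ROR gamma fused to Gal4 and luciferase under UAS control; luminescence is read after 20 hr of 700 uM copper sulfate induction at ambient temperature.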
Integrin act MD: qHTS for Activators of Integrin-Mediated Alleviation for Muscular Dystrophy. alpha7betagal myoblasts, beta-gal FDG fluorescence, 48 h. Potency, µM (titrated, usually from 38.3 µM), inactives show at the top dose activation, actives largely listed as activators. 350,000 compounds, 0.064% hits. AID 624291, 2012;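 note: 100% = response of the positive control SU9516; nearly all actives have a fitted effect of over 60% in size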
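alpha7betagal+/- myoblasts (passage 13, 250/well) treated 48 h at 37C with compounds at 1:260 dilution of DMSO stock. Lysed, then beta-galactosidase activity read as FDG fluorescence (ex 480/em 540) after 30 min, with pre-read for autofluorescence.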
Numbers without * were called inactive; ? = inconclusive; . = not tested or not shown; [ ] = remark or other dose. Most compounds without a hit are left out; they make up all but 5.5% or so of the library. Unless noted, calls come from the whole dose curve; as a rule, active = well fitted curve in the direction sought with a large enough effect; inconclusive = small, poorly fitted or top-dose-only effect, or another doubt; inactive = no such curve, though single readings can be large; an effect the other way counts as inactive or inconclusive. Potency is the fitted concentration of half-maximal effect.

SMILES	Mito fusion yeast	BCR signal inh	uPA surface inh	VP16 counter	RORgamma inh	Integrin act MD
CCCNC(=S)Nc1ccc(F)cc1F	-4%	4%	-9%	9%	?	-33%
CC1=CC(C)(C)N(C(=O)CN2C(=O)CCC2=O)c2ccccc21	5%	?	16%	4%	14%	?
C=CCNC(=S)Nc1ccc(Br)cc1F	-5%	6%	-24%	?	16µM*	8%
C/C(=N/NC(=O)CNc1ccc(Cl)cc1C)c1ccc(C)cc1	1%	?	-2%	?	-29%	3%
CC(=O)NC(c1ccc(C)cc1)c1cc([N+](=O)[O-])c2cccnc2c1O (stereo not given)	21%	-12%	-19%	4µM*	2.8µM*	-15%
NC(=S)NC(=O)/C=C/c1ccccc1	4%	?	-15%	?	7.9µM*	0%
CCOc1cc(NC(=S)NCCOC)c(OCC)cc1NC(=O)c1ccco1	-10%	1%	-1%	?	13µM*	14%
COc1ccc(OC)c(S(=O)(=O)ON2C(=O)c3ccccc3C2=O)c1	0%	0%	-9%	7.9µM*	5.6µM*	-54%
Cc1nnc(N/N=C/c2ccccc2C(F)(F)F)n1N	0%	?	-23%	.	.	4%
Cc1nc(C)c(C(=O)N/N=C/c2cc(Br)ccc2O)s1	12%	?	3%	7.9µM*	3.2µM*	-18%
O=C(COc1ccc(Br)cc1Br)NC(=S)N1CCCc2ccccc21	2%	?	7%	6%	2%	-26%
Fc1ccc(-c2cn3cc(C(F)(F)F)cc(Cl)c3n2)cc1	-18%	?	2%	-18%	-15%	7%
COC(=O)c1c(NC(=S)NC(=O)c2ccco2)sc2c1CCCC2	-19%	5%	9%	?	2.5µM*	4%
CCNC(=S)NNC(=O)CSc1nc2ccccc2[nH]1	-2%	-1%	-4%	13µM*	4µM*	-5%
CO/N=C(/C(=O)N[C@@H]1C(=O)N2C(C(=O)O)=C(C[n+]3ccc(N)n3CCO)CS[C@H]12)c1csc(N)n1	.	.	.	-4%	8%	.
COc1cccc(/C=c2\s/c(=C\C(=O)C(C)(C)C)[nH]c2=O)c1	0%	1%	-6%	?	10µM*	2%
NS(=O)(=O)c1ccc(N/C=C\C(=O)c2ccc(F)cc2)cc1	-1%	-2%	-2%	?	37%	21%
Cc1ccc(-c2n[nH]c(=S)n2/N=C/c2cccn2C)cc1	1%	14%	1%	11µM*	3.2µM*	3%
CCCCC1(c2ccc(F)cc2)NC(=O)N(CC(=O)Nc2ccc(N3CCOCC3)cc2)C1=O (stereo not given)	.	-1%	-12%	.	.	25%
CCCCCN1C=CC(=C2C(=O)c3ccccc3C2=O)C=C1	-2%	1%	0.022µM*	1.3µM*	1.1µM*	-11%
COc1cc(/C=C2\Oc3cc(O)ccc3C2=O)ccc1O	0%	?	6.3µM*	-6%	-23%	-7%
O=C(CNC(=S)N(Cc1ccccc1)Cc1ccccc1F)NCc1ccccc1	-12%	?	2%	-11%	21%	19%
O=[N+]([O-])c1ccc(Cl)c(CN2CCN(c3ncccn3)CC2)c1	3%	-2%	0%	-4%	6%	-18%
CCOC(=O)Cn1nc(C)c(-c2ccccc2)c1N	1%	0%	.	-1%	21%	-15%
C/C(=N\OCC(=O)N/N=C/c1ccccc1)c1cccs1	-2%	?	-4%	8%	22%	16%
SMILES	Mito fusion yeast	BCR signal inh	uPA surface inh	VP16 counter	RORgamma inh	Integrin act MD
CCC(C)NC(=S)Nc1ccc(F)cc1 (stereo not given)	-4%	?	0%	?	10µM*	0%
CCCCNc1nc(C)nc2c1nc(-c1ccccc1)n2CCN(C)C	.	.	.	-9%	-37%	.
Nc1nc2ccccc2n1C(=O)c1ccccc1	-10%	?	2.8µM*	5µM*	0.63µM*	-23%
Cc1cccc(NC(=O)C(=O)NCc2ccccn2)c1	3%	?	0%	2%	-12%	24%
CN(C)c1ccc(/C=N\NC(=S)SCN2C(=O)C3CCC(C)(C2=O)C3(C)C)cc1 (stereo not given)	-2%	?	-4%	?	0.32µM*	-11%
S=C(NCc1ccccn1)Nc1cccc(Cl)c1	-18%	5%	3%	13µM*	6.3µM*	9%
CCOc1ccccc1Nc1nc(-c2sc(NC(=O)c3ccc([N+](=O)[O-])cc3)nc2C)cs1	-1%	?	.	?	6.3µM*	.
Cc1cc(C(=O)CN2C(=O)NC3(CCCc4sccc43)C2=O)c(C)n1-c1ccccc1 (stereo not given)	?	-7%	-5%	-1%	?	-5%
O=C(COC(=O)CNC(=O)c1ccc(-c2ccccc2)cc1)NCc1ccco1	9%	1%	-1%	-9%	9%	9%
Cc1ccccc1N=Nc1ccc(O)c2ncccc12	15%	?	-13%	0.89µM*	0.63µM*	-25%
Cc1ccn2c(=O)nc(SCC(=O)N3N=C(c4cccs4)CC3c3ccc(F)cc3)nc2c1 (stereo not given)	5%	?	1%	.	.	-30%
CNC(=S)N/N=C/c1cc(C)n(-c2ccc(Cl)c(Cl)c2)c1C	.	?	-2%	4.5µM*	0.79µM*	-17%
Cc1ccc(C(=O)NC(=S)Nc2ccc3c(c2)OCCO3)c(C)c1	1%	?	-3%	?	4.5µM*	-33%
CCOc1cc2[nH]c(=S)n(CCCOC)c(=O)c2cc1OCC	-6%	2%	.	?	11µM*	-13%
CCCCC[C@H](O)/C=C/C=C\C/C=C\CCCCC(=O)O	.	.	.	-4%	-14%	.
Cc1cc(C)n(-c2nnc(NCc3ccc(Cl)cc3)nn2)n1	-3%	-6%	4%	4%	?	-16%
CC(C)(C)c1cc(Br)c(O)c(N=Nc2ccc(S(=O)(=O)N3CCOCC3)cc2)c1	14%	5%	8%	?	6.3µM*	-24%
Cc1ccc(-n2nc3c(=O)n(C(C)C(=O)NC4CC4)nc(C)c3c2C)cc1 (stereo not given)	.	2%	-14%	-2%	8%	20%
CC1(C)OC(=O)C=C[C@@]2(C)C1C[C@@H](O)[C@]1(C)C2CC[C@@]2(C)C(c3ccoc3)OC(=O)[C@H]3O[C@]321 (stereo not given in full)	.	.	.	-15%	-13%	.
O=C(CSc1nnc(-c2ccncc2)n1Cc1ccco1)OC1CCCCC1	8%	15%	.	?	10µM*	?
O=C(CSc1nc2ccccc2s1)Nn1cnnc1	-5%	-1%	0%	-13%	7%	?
